Results published in paper PMC6925144, “A prospective compound screening contest identified broader inhibitors for Sirtuin 1” (Scientific Reports, 2019).
Over roughly 3,200 compounds, “TSA(without NAD+) / Primary screening (TSA) / delta Tm (K)” has its median near -0.07; the highest 2% begin near 0.37. The entries come from a sample that favours the highest values as a whole.

Target: NAD-dependent deacetylase Sirtuin 1 (human, UniProt Q96EB6)
Experiment: primary screen, delta tm
Parameters: single well (n = 1)
Conditions: 10 µM
Experimental: A total of 3,192 compounds extracted from the proposed lists were first screened by thermal shift assay (TSA), which determined a melting temperature shift (ΔTm) of Sirtuin 1 upon the addition of a test compound at a concentration of 10 µM (n = 1) with primary hit criteria of ΔTm > 0.45 K or ΔTm < −1.5 K. Primary hits (48 compounds) were retested in the same assay at three concentrations (5, 10, 20 µM, n = 4) for hit confirmation and for dose-dependency check. Secondary hits (41 compounds) were checked their selectivity for Sirtuin 1 based on counterscreening on unrelated protein targets (bovine carbonic anhydrase (CA) and recombinant SH2 domain of hABL1 kinase (ABL1)) at three different concentrations (5, 10, 20 µM, n = 4), which yielded 38 hit compounds, hereafter referred to as TSA hits. The TSA screening above was conducted in the absence of NAD+.

Chain of NAD-dependent deacetylase Sirtuin 1 (Q96EB6 2-747 limits assumed): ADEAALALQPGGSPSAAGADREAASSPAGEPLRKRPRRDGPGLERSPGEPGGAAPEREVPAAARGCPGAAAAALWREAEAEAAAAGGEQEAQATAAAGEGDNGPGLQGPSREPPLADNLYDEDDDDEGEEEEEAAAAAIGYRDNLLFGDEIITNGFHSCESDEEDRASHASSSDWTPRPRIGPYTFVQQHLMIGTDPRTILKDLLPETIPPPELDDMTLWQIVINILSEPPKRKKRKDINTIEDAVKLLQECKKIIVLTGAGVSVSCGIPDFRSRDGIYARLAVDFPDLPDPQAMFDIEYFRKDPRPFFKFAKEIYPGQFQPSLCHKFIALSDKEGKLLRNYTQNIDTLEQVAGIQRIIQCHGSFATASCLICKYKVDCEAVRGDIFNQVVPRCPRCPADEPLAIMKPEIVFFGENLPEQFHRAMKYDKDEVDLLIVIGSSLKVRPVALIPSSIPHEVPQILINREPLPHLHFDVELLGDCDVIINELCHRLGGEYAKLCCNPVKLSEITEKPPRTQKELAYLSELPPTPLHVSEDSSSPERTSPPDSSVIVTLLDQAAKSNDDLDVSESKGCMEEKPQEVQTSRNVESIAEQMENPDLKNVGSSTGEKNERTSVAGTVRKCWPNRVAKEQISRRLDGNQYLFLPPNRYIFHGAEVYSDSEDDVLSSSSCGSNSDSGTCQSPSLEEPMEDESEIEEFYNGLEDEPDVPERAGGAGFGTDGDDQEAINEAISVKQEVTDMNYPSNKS

| Structure (SMILES) | TSA(without NAD+) / Primary screening (TSA) / delta Tm (K) |
| --- | --- |
| Cc1nn(CC(=O)N2CCC(N3CCCC3C(N)=O)CC2)cc1-c1ccccc1 (stereo not shown) | -0.22 K |
| O=C(Nc1ccc(OC(F)F)c(Cc2ccccc2)c1)C1=COCCO1 | -0.12 K |
| O=C(Nc1cccc(Cn2[nH]c(=O)ccc2=O)c1)c1cccc(Oc2ccccc2)c1 | -0.13 K |
| CC1CCc2[nH]c3ccc(C(=O)OCC(=O)NC(=O)NC45CC6CC(CC(C6)C4)C5)cc3c2C1 (stereo not shown) | 0.27 K |
| Nc1nc(-c2c(-c3ccccc3)[nH]c3ccccc23)cs1 | 0.09 K |
| COc1ccc(NC(=O)C2=COCCO2)cc1Cc1ccccc1 | 0.45 K |
| Cc1ccc(C(=O)Nc2nc3ccc(NS(=O)(=O)c4ccc5c(c4)CCC(=O)N5)cc3s2)s1 | 0.66 K |
| Cc1ccc(C(=O)NNC(=O)c2cccc(S(=O)(=O)N(C)c3ccc(C)cc3)c2)cc1 | -0.14 K |
| Cc1ccc(N(C)S(=O)(=O)c2cccc(C(=O)NNC(=O)c3ccncc3)c2)cc1 | -0.08 K |
| O=C(COC(=O)c1ccc(CNS(=O)(=O)c2ccc(F)c(Cl)c2)cc1)c1ccccc1 | -0.03 K |
| O=C(C1=C(O)C(=O)N(CCCN2CCOCC2)C1c1ccco1)c1cc2ccccc2o1 (stereo not shown) | 0.02 K |
| O=C1NC(=S)N/C1=C\c1cc(Br)ccc1O | -0.23 K |
| CC1CCC(NN)CC1 (stereo not shown) | -0.08 K |
| Cn1c2ccccc2c2cc(S(=O)(=O)NCc3cccc(NC(=O)C4CC4)c3)ccc21 | -0.03 K |
| COc1ccc(C(=O)NCCc2ccc(-c3csc(C)n3)s2)cc1 | 0.07 K |
| COc1ccc(NC(=O)CSc2nnc(Nc3ccc(SC(F)F)cc3)s2)cc1OC | 0.73 K |
| O=C1/C(=C/NNC(=O)C23CC4CC(CC(C4)C2)C3)c2ccccc2C(=O)N1Cc1ccccc1 | 0.46 K |
| Oc1ccccc1/C=N/c1ccccc1O | -0.13 K |
| NC(=O)Cn1cnc2c(cnn2-c2ccccc2)c1=O | -0.08 K |
| CC(NC(=O)COC(=O)CNC(=O)c1ccc(-c2ccccc2)cc1)C12CC3CC(CC(C3)C1)C2 (stereo not shown) | 0.06 K |
| CC(=O)N1N=C(c2ccccc2)CC1c1ccc(Br)cc1 (stereo not shown) | -0.02 K |
| CCCCOc1cc(C2NC(N)=Nc3nc4ccccc4n32)ccc1OC (stereo not shown) | -0.17 K |

| Structure (SMILES) | TSA(without NAD+) / Primary screening (TSA) / delta Tm (K) |
| --- | --- |
| COc1ccc(C(=O)C2=C(O)C(=O)N(CCCN3CCOCC3)C2c2ccc(OC)cc2)cc1 (stereo not shown) | -0.13 K |
| COc1ccc(N(C)S(=O)(=O)c2cccc(C(=O)Nc3ccc(OC)c(OC)c3)c2)cc1 | -0.31 K |
| O=C(Nc1cccc(S(=O)(=O)N2CCOCC2)c1)c1cn(-c2ccccc2)nc1-c1ccccc1 | -0.02 K |
| O=C1/C(=C/c2cccc(O)c2)Oc2cc(O)ccc21 | -0.21 K |
| COc1cc(/C=N/NC(=O)c2cc3c(s2)CCCC3)ccc1OCC(=O)Nc1ccc(C)cc1 | -0.22 K |
| Cc1cc(S(=O)(=O)NCc2ccc(C(N)=O)cc2)sc1Cl | -0.11 K |
| NCCOCC(=O)O | -0.23 K |
| CC1(C)CC1N (stereo not shown) | -0.22 K |
| COc1cc(/C=N/NC(=O)c2cc3c(s2)CCCC3)ccc1OS(=O)(=O)c1cc(C)ccc1C | 0.32 K |
| O=C(COC(=O)CNC(=O)C12CC3CC(CC(C3)C1)C2)Nc1ccccc1Cc1ccccc1 | 0.13 K |
| CC(=O)c1ccc(NC(=O)C(C)OC(=O)c2cccc(S(=O)(=O)NC(C)C34CC5CC(CC(C5)C3)C4)c2)cc1 (stereo not shown) | 0.35 K |
| COc1ccc(N2C(=O)/C(=C/NNC(=O)C34CC5CC(CC(C5)C3)C4)c3ccccc3C2=O)cc1 | 0.43 K |
| Cc1sc2nc(CSc3ccccc3)nc(N3CCC(C(N)=O)CC3)c2c1C | 0.52 K |
| COc1ccc(NC(=O)C2=COCCO2)cc1S(=O)(=O)N1CCOCC1 | -0.13 K |
| CCS(=O)(=O)N1CCN(c2ccc(C(N)=O)cc2)CC1 | -0.15 K |
| c1ccc(-c2[nH]c3ccccc3c2-c2ccccc2)cc1 | 0.45 K |
| Cc1ccc2c(CC(=O)Nc3ccccc3Cc3ccccc3)coc2c1 | 0.07 K |
| O=C1NC(=S)N/C1=C/c1ccc(-c2ccccc2F)o1 | 0.05 K |
| NC(=O)C1CCN(C(=O)c2ccc3[nH]c4c(c3c2)CCCC4)CC1 | 0.17 K |
| CN(c1cccc(Cl)c1)S(=O)(=O)c1cccc(C(=O)Nc2ncc(C(N)=O)s2)c1 | 0.37 K |
| COc1ccc(/C=N/c2ccc(C(=O)O)cc2)cc1Br | 0.07 K |
| COc1ccc(CN2C(=O)/C(=C/NNC(=O)CC34CC5CC(CC(C5)C3)C4)c3ccccc3C2=O)cc1 | 0.09 K |

| Structure (SMILES) | TSA(without NAD+) / Primary screening (TSA) / delta Tm (K) |
| --- | --- |
| N#Cc1cc(Br)ccc1NCC1(CCO)CCOC1 (stereo not shown) | -0.24 K |
| O=C1CCCN1C(=O)Cn1cnc2cc(Cl)ccc2c1=O | -0.11 K |
| CS(=O)(=O)c1cccc(C(=O)N(Cc2ccccc2)c2ccccc2)c1 | -0.13 K |
| Cc1ccc(C(=O)Nc2ccc(NC(=O)NCC3CCCO3)cc2)cn1 (stereo not shown) | 0.52 K |
| Cc1ccc(C23CC4CC(CC(C(=O)OC(C)C(=O)Nc5ccc(S(N)(=O)=O)cc5)(C4)C2)C3)cc1C (stereo not shown) | 0.48 K |
| O=C(CC12CC3CC(CC(C3)C1)C2)NCC(=O)Nc1ccc(Sc2nc3ccccc3[nH]2)cc1 | 0.18 K |
| CC(CN1CCOCC1)NC(=O)C(Cc1ccccc1)n1cnnn1 (stereo not shown) | -0.23 K |
| O=C(Nc1cccc(S(=O)(=O)N2CCOCC2)c1)c1cn(-c2ccccc2)nc1-c1ccc(Cl)cc1 | 0.58 K |
| Cc1ncc(CN2CCC(Nc3ccc4nnnn4n3)C(C)C2)s1 (stereo not shown) | 0.12 K |
| Cc1ccc(N(C)S(=O)(=O)c2cccc(C(=O)Nc3cccc(C#N)c3)c2)cc1 | 0.43 K |
| CCC(N)C(N)=O (stereo not shown) | -0.22 K |
| N#Cc1ccccc1Sc1ccccc1C(=O)Nc1ccc(-c2cn3cccnc3n2)cc1 | -0.14 K |
| Cc1ccc(N(C)S(=O)(=O)c2cccc(C(=O)Nc3ccncc3)c2)cc1 | -0.18 K |
| Cc1ccc(N(C)S(=O)(=O)c2cccc(C(=O)Nc3ccccc3C(F)(F)F)c2)cc1 | -0.13 K |
| CCCn1nnnc1CN1C(=O)NC(Cc2c[nH]c3ccccc23)C1=O (stereo not shown) | -0.28 K |
| CN(c1cccc(Cl)c1)S(=O)(=O)c1cccc(C(=O)Nc2cc(C(N)=O)cc(C(N)=O)c2)c1 | 0.15 K |
| O=C(Nc1cccc(S(=O)(=O)N2CCOCC2)c1)C(c1ccccc1)c1ccccc1 | 0.09 K |
| O=c1c2ccccc2ncn1CC(O)c1ccccc1Cl (stereo not shown) | -0.17 K |
| O=C(NC1(C(=O)N2CCN(C(=O)c3cnccn3)CC2)CCOC1)OCc1ccccc1 (stereo not shown) | -0.12 K |
| CCc1c(C)c(C#N)c2nc3ccccc3n2c1S | 0.39 K |
| Cc1ccc(Nc2nc(CSc3nnc(NCc4ccco4)s3)cs2)cc1 | -0.17 K |
| NC(=O)c1cccc(NC(=O)c2cc3c(s2)-c2ccccc2CC3)c1 | 1.03 K |

| Structure (SMILES) | TSA(without NAD+) / Primary screening (TSA) / delta Tm (K) |
| --- | --- |
| O=C1CCCN1c1cccc(NS(=O)(=O)c2cccc(F)c2)c1 | -0.02 K |
| Cc1cccc(Nc2nnc(SCC(=O)Nc3ccc(C(N)=O)cc3)s2)c1 | -0.04 K |
| Cc1cc(C)c(NC(=O)CN(C)C(=O)CNC(=O)C(C)(C)C)c(C)c1 | 0.02 K |
| O=C(C1=C(O)C(=O)N(CCCN2CCOCC2)C1c1ccco1)c1ccc(F)cc1 (stereo not shown) | -0.08 K |
| COc1ccc(NC(=O)c2ccc(NC(=O)c3cnoc3C)cc2)cc1OCc1cccnc1 | -0.18 K |
| COc1ccc(N(C)S(=O)(=O)c2cccc(C(=O)Nc3ccc(Br)c(C(F)(F)F)c3)c2)cc1 | 0.62 K |
| CC(C)Oc1ccc(C(=O)C2=C(O)C(=O)N(CCCN3CCOCC3)C2c2ccncc2)cc1 (stereo not shown) | -0.07 K |
| CSc1cccc(NC(=O)c2cccc(S(=O)(=O)N(C)c3ccc(C)cc3)c2)c1 | 0.35 K |
| O=C1NC(=O)c2ccccc2/C1=C\NNC(=O)C12CC3CC(CC(C3)C1)C2 | 0.33 K |
| CN(Cc1ccccc1)C(=O)NCC1CCN(c2ccncc2)CC1 | -0.02 K |
| O=C(Nc1cccc(-c2nc(C3CC3)no2)c1)c1cccc(NC(=O)C2CCCCC2)c1 | 0.42 K |
| N#C/C(=C\c1[nH]c2ccccc2c1Cl)C(N)=O | -0.13 K |
| COc1ccc(N(C)S(=O)(=O)c2cccc(C(=O)Nc3ccc(Br)cc3)c2)cc1 | 0.36 K |
| O=C1CCCN1Cc1ccc(-c2ccccc2CNC(=O)C23CC4CC(CC(C4)C2)C3)cc1 | -0.28 K |
| CC(=O)N1N=C(c2ccc(O)cc2)CC1c1ccccc1 (stereo not shown) | 0.07 K |
| NC1=Nc2nc3ccccc3n2C(c2ccc(-c3ccc(C(=O)O)cc3)o2)N1 (stereo not shown) | 1.36 K |
| NC(=O)C1CCN(c2nc(-c3cccnc3)nc3sc4c(c23)CCCC4)CC1 | 0.33 K |
| COc1ccc(Br)cc1/C=C1/COc2ccccc2C1=O | -0.03 K |
| Cc1ccc(S(=O)(=O)N2CCN(C(=O)CSc3nnc(NCc4ccco4)s3)CC2)cc1 | 0.16 K |
| Cc1ccc(OCC(O)Cn2c(C(F)(F)F)ccc(C(N)=O)c2=O)cc1 (stereo not shown) | -0.13 K |
| COc1ccc(N(C)S(=O)(=O)c2cccc(C(=O)Nc3ccc(-n4cnnn4)cc3)c2)cc1 | 0.59 K |
| Cc1nc(N2CCN(c3cccc(C(F)(F)F)c3)CC2)c2c3c(sc2n1)CCC3 | 0.16 K |
